Screen size: about 310,000 compounds; about 11,000 (3.5%) were called active. Roughly 4% stayed inconclusive and do not appear here. This excerpt belongs to a sample that is enriched for actives. A number with no mark means an inactive call. Calls follow the shape of the dose curve; as a rule, active = well fitted inhibition curve with a large enough effect; inconclusive = small, poorly fitted or top-dose-only effect, or another doubt; inactive = no such curve, though single readings can be large or run the other way.
Molecular target: 4'-phosphopantetheinyl transferase ffp (Bacillus subtilis) (UniProt Q9F4F7)
Assay: qHTS Assay for Inhibitors of Bacillus subtilis Sfp phosphopantetheinyl transferase (PPTase);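 also: the enzyme is Sfp with the accession as filed and its product quenches rhodamine fluorescence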;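 as to largest response in the series, negative = inhibition: 0% = enzyme reaction without inhibitor and -100% = no enzyme wells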
Settings: Biochemical Sfp PPTase activity
Outline: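 Step 1, compound plus 15 nM Sfp-PPTase, 15 min, room temperature. Step 2, add rhodamine-CoA (5 uM) and BHQ-2-YbbR (12.5 uM). Step 3, read 525/598 nm fluorescence at 0 and 30 min.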
Potency is read from the fitted curve at half-maximal effect.

COc1ccc(N2C(=O)C3C(C2=O)C(C(=O)c2ccccc2)N2CCCC32)cc1 (stereo not given) was tested, and the Potency was 50.1 µM (active).
Cc1nc(N2CCOCC2)sc1C(=O)NN was tested, and the Potency was 56.2 µM (active).
Nc1nnnn1CC(=O)N/N=C/c1ccc(-c2cccc(Cl)c2)o1 was tested, and the Potency was 25.1 µM (active).
With CCn1c2ccccc2c2cc(NC(=O)Nc3ccc([N+](=O)[O-])cc3C)ccc21 the Potency was 56.2 µM (active).
With N#Cc1c(N)sc2c1CCN(C(=O)OCc1ccccc1)C2 the Potency was 20 µM (active).

Point of comparison: CC(=O)c1ccc(NC(=O)Nc2ccc([N+](=O)[O-])cc2C)cc1, largest response in the series, negative = inhibition 10.3%. Against it:
- COc1ccc(N2C(=O)C3CCCN3C2c2cccs2)cc1 (stereo not given) — lower, -3.66%
- COc1ccc(N2C(=O)C(Cc3ccccc3)NC2=S)cc1 (stereo not given) — lower, 6.01%
- O=C(N/C(=C\c1ccc([N+](=O)[O-])cc1)C(=O)N1CCOCC1)c1cccc(Br)c1 — lower, 3.86%
- CCOC(=O)N1CCN(C(=O)C(C)NC(=O)c2ccco2)CC1 (stereo not given) — higher, 26.5%
- CCn1c(SCC(=O)Nc2ccc(Br)cc2)nc2sc3c(c2c1=O)CCN(C)C3 — lower, 2.9%
- CCOC(=O)N1CCC(NC(=O)c2ccc3nc(N4CCOCC4)sc3c2)CC1 — lower, 6.95%
- Cc1nc(-c2ccc(Cl)cc2)sc1C(=O)NN — lower, 5.7%
- Cc1ccc(NS(=O)(=O)c2ccc3c(c2)NC(=O)CO3)cc1 — lower, 7.8%
- O=C(Cn1nnc(-c2ccccc2)n1)N/N=C/c1ccc(-c2ccc(Cl)cc2)o1 — higher, 25.9%
- COC(=O)N/N=C/c1ccc(-c2ccc(Cl)c(Cl)c2)o1 — lower, -3.69%
- Cc1cc([N+](=O)[O-])ccc1NC(=O)c1ccc(NC(=O)C(C)C)cc1 — lower, 6.44%
- O=[N+]([O-])c1ccc(N(CCO)Cc2ccccc2)c([N+](=O)[O-])c1 — lower, 3.62%
- O=C(c1cnc(Cl)c(Cl)c1)N1CCN(S(=O)(=O)c2ccc(F)cc2)CC1 — lower, -5.59%
- Cc1cccc(NC(=O)N2CCCCCC2)c1C — lower, 3.74%
- CC(C)N1CCc2c(sc(NC(=O)Cc3ccccc3)c2C#N)C1 — higher, 11.3%
- CC(=O)N1CCc2c(sc(NC(=O)CCS(=O)(=O)c3ccccc3)c2C#N)C1 — lower, -1.97%
- CC(CC(=O)Nc1ccc(F)cc1F)S(=O)(=O)c1ccc2c(c1)NC(=O)CO2 (stereo not given) — lower, 0.768%
- NS(=O)(=O)c1ccc(CCNS(=O)(=O)c2cccc3cccnc23)cc1 — lower, 2.24%
- COc1ccc(CN2CCN(C(=O)CCC(=O)Nc3nnc(C(C)C)s3)CC2)cc1F — higher, 17.5%

Source: PubChem BioAssay AID1490 (National Center for Advancing Translational Sciences (NCATS), 2009)
